Experimental findings from PubChem BioAssay (Tox21) are described below.

Assay [1] in a line: Nuclear factor erythroid 2-related factor 2/antioxidant responsive element (Nrf2/ARE) small molecule agonists: qHTS cell viability counter screen in human keratinocytes (AID 1919968; active = well fitted cell-killing curve with a large enough effect in the repeat runs; note: nearly all actives have a fitted effect of over 55% in size; note: potency is the fitted concentration of half-maximal effect). The essentials: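 Seed 1,500 KeratinoSens cells per well, then incubate 5 h at 37 C/5% CO2. Add compounds in DMSO and incubate 23 h. Add CellTiter-Fluor, wait 1 h and read fluorescence.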
Background: qHTS replaces the single test concentration by a dilution series.

The nature of assay [2]: Nuclear factor erythroid 2-related factor 2/antioxidant responsive element (Nrf2/ARE) small molecule agonists: luciferase reporter gene qHTS assay in human keratinocytes (AID 1919969; note: nearly all actives have a fitted effect of over 35% in size). (In general: In a reporter assay the amount or activity of a reporter protein is the signal.)
Assay [3] has as its target Gonadotropin-releasing hormone receptor (Homo sapiens) (UniProt P30968). The experiment in a line: Human gonadotropin-releasing hormone receptor (GnRHR) small molecule agonists, calcium flux assay in GnRHR-HEK293 cells (AID 1920063). Note: nearly all actives have a fitted effect of over 35% in size. Note: potency is the fitted concentration of half-maximal effect. The essentials:
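Cells: HEK293 stably expressing human GnRHR. Steps: overnight (18 h) culture, 1 h calcium dye loading at 37 C, compound addition, kinetic fluorescence read at 480/540 nm. Each compound tested at 15 concentrations in triplicate.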
Background: A change in cytosolic calcium serves as a functional read-out for many receptors and channels.

Assay [4] in a line: p53 small molecule agonists, cell-based qHTS assay with human liver microsomes (AID 1963577). The gist of the method: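 Compounds act here after metabolic activation: human liver microsomes and NADPH, both at 0.5 mg/mL final, were co-added to p53RE-bla cells. Incubation ran 16 h at 37 C, followed by LiveBLAzer detection.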
The nature of assay [5]: p53 small molecule agonists, cell-based qHTS assay with rat liver microsomes (AID 1963578). The gist of the method: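 Read-out is beta-lactamase reporter fluorescence (LiveBLAzer, 2 h, room temperature, dark) in p53RE-bla cells treated 16 h at 37 C with compound, rat liver microsomes and NADPH, both 0.5 mg/mL final.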
Assay [6] is described as follows: p53 small molecule agonists, cell-based qHTS assay with human liver microsomes: qHTS cell viability counter screen (AID 1963579). Note: nearly all actives have a fitted effect of over 45% in size. Note: potency is the fitted concentration of half-maximal effect. The gist of the method:
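Cells carrying the p53 response-element beta-lactamase reporter are treated for 16 h at 37 C with test compounds in the presence of human liver microsomes and NADPH (both 0.5 mg/mL final); ATP-based CellTiter-Glo luminescence then reports viability.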

The nature of assay [7]: p53 small molecule agonists, cell-based qHTS assay: qHTS cell viability counter screen (AID 1963581). Note: nearly all actives have a fitted effect of over 45% in size. Note: potency is the fitted concentration of half-maximal effect. The gist of the method: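 Cells: HCT-116 with p53 response element-driven beta-lactamase. Treatment: 16 h, 37 C, compounds in DMSO. Read: CellTiter-Glo luminescence after 30 min RT.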
Assay [8] has as its target 5-hydroxytryptamine receptor 2A (Homo sapiens) (UniProt P28223). The experiment in a line: 5-hydroxytryptamine receptor 2A (HTR2A) small molecule antagonists, cell-based qHTS assay (AID 1963586). Note: nearly all actives have a fitted effect of over 45% in size. Note: potency is the fitted concentration of half-maximal effect. The gist of the method:
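Antagonist-mode intracellular calcium assay: DOI (4 nM) added after 5 min compound pre-incubation at room temperature to dye-loaded HTR2A-CHO cells. Fluorescence followed for 3 min, sampled every second.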

For assay [9] the target is unchanged. The experiment in a line: 5-hydroxytryptamine receptor 2A (HTR2A) small molecule agonists, cell-based qHTS assay (AID 1963587). Note: nearly all actives have a fitted effect of over 30% in size. Note: potency is the fitted concentration of half-maximal effect. The gist of the method: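 HTR2A-CHO cells, plated 18 h at 37 C/5% CO2, dye-loaded 1 h at 37 C; compounds in DMSO added by pin tool (agonist mode). Intracellular calcium flux read as kinetic fluorescence on FDSS over 2 min at 1 s intervals.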

Assay [10] has as its target Muscarinic acetylcholine receptor M1 (Homo sapiens) (UniProt P11229). The experiment in a line: Cholinergic receptor muscarinic 1 (CHRM1) small molecule antagonists, cell-based qHTS assay (AID 1963588). Note: nearly all actives have a fitted effect of over 40% in size. Note: potency is the fitted concentration of half-maximal effect. The essentials:
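CHRM1-CHO calcium-flux assay, antagonist mode. Cells were seeded 18 h, dye-loaded 1 h at 37 C and given compound for 5 min at RT, then acetylcholine was added at 50nM. FDSS fluorescence was read 3 min; 15 concentrations, three runs.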

For assay [11] the target is unchanged. The experiment in a line: Cholinergic receptor muscarinic 1 (CHRM1) small molecule agonists, cell-based qHTS assay (AID 1963589). Note: nearly all actives have a fitted effect of over 35% in size. The gist of the method:
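Agonist-mode qHTS in CHO cells stably carrying human muscarinic M1. Intracellular calcium is tracked by fluorescence every second after compound transfer; each compound runs at 15 concentrations in three independent runs.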

A short description of assay [12]: cAMP Responsive Elements (CRE) small molecule agonists, cell-based qHTS assay (AID 1963590). The essentials: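 Agonist mode qHTS in CRE-bla HEK 293T cells: compounds dosed from DMSO for 3 h at 37 C/5% CO2, followed by LiveBLAzer B/G FRET substrate for 2 h at room temperature.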
For assay [13], the target named is Beta-2 adrenergic receptor (Homo sapiens) (UniProt P07550). The experiment in a line: Adrenergic beta2 receptor (ADRB2) small molecule antagonists, cell-based qHTS assay (AID 1963592). Note: nearly all actives have a fitted effect of over 50% in size. Note: potency is the fitted concentration of half-maximal effect. The essentials: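 Cells (CHO, stable ADRB2 overexpression) incubated 18-20hr at 37C; compounds added from DMSO; agonist mix (1nM isoproterenol, 100uM IBMX, 25uM Ro-20-1724) added; 0.5hr RT; d2-cAMP and anti-cAMP-cryptate added; 1hr RT; 665/615 nm read.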
Beta-2 adrenergic receptor (Homo sapiens), sequence (P07550 whole entry, looked up): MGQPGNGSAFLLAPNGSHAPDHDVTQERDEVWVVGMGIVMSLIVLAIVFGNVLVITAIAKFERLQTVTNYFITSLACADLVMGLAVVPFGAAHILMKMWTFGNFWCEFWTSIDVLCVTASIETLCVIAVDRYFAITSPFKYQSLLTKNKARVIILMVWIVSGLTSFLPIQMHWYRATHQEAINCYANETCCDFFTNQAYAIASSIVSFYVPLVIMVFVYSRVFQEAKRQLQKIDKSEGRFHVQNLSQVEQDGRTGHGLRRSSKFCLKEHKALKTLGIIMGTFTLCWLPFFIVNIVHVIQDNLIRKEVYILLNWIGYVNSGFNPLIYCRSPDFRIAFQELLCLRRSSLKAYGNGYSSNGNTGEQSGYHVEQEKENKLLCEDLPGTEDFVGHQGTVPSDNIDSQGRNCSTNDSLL

For assay [14], the target named is D(2) dopamine receptor (Homo sapiens) (UniProt P14416). The experiment in a line: Dopamine D2 receptor (DRD2) small molecule agonists, cell-based qHTS assay (AID 1963594). Note: nearly all actives have a fitted effect of over 35% in size. The gist of the method: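 HEK293 cells stably expressing DRD2 were cultured 24 h at 37 C, then given Ro20-1724 (0.1 mM final) and compounds for 10 min at room temperature. NKH477 (200nM) was then added for 30 min. cAMP was read by HTRF.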
D(2) dopamine receptor (Homo sapiens), sequence (P14416 whole entry, looked up): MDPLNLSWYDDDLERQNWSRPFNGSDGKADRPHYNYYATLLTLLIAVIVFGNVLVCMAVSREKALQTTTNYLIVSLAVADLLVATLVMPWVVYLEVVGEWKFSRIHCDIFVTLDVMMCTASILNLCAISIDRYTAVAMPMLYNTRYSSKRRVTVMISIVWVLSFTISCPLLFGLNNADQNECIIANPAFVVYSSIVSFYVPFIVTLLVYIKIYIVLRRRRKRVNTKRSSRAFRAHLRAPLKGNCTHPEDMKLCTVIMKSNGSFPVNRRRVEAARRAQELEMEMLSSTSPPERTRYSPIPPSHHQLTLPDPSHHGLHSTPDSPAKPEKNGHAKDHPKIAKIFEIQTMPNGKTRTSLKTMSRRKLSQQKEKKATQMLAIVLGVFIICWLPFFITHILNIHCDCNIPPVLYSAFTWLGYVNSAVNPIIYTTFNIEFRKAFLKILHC

Assay [15] has the same target. The experiment in a line: Dopamine D2 receptor (DRD2) small molecule antagonists, cell-based qHTS assay (AID 1963595; active = well fitted inhibition curve with a large enough effect in the signal ratio in the repeat runs, with a control signal flat; the % refers to the signal ratio). The gist of the method: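 HTRF cAMP read-out at 665 and 620 nm emission (340 nm excitation). Antagonist mode: compounds were tested against 12 nM quinpirole in DRD2-HEK293 cells, with 200 nM NKH477 raising cAMP and 0.1 mM Ro20-1724 blocking its breakdown.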

Assay [16] is described as follows: p53 small molecule agonists, cell-based qHTS assay with rat liver microsomes: qHTS cell viability counter screen (AID 1963580). Note: nearly all actives have a fitted effect of over 45% in size. Note: potency is the fitted concentration of half-maximal effect. The essentials: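 p53RE-bla HCT-116 cells (4,000/well) rested 5 h at 37 C, then given Tox21 compounds in DMSO with rat liver microsomes (0.5 mg/mL final) plus NADPH (0.5 mg/mL final) for 16 h at 37 C. Viability read by CellTiter-Glo luminescence after 30 min at room temperature.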

A short description of assay [17]: p53 small molecule agonists, cell-based qHTS assay (AID 1963582; active = well fitted activation curve with a large enough effect in the signal ratio in the repeat runs, not every such curve was filed as active; the % refers to the signal ratio). The essentials:
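Quantitative HTS in p53RE-bla cells: after a 5 h settling period, compounds delivered in DMSO were left on cells for 16 h at 37 C, and reporter induction was measured as fluorescence following 2 h substrate loading.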

The nature of assay [18]: cAMP Responsive Elements (CRE) small molecule antagonists, cell-based qHTS assay (AID 1963591; active = well fitted inhibition curve with a large enough effect in the signal ratio in the repeat runs, not every such curve was filed as active; the % refers to the signal ratio). The essentials:
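Antagonist mode: test compounds are co-incubated with the adenylyl cyclase activator NKH477 (0.25 uM final) on CRE-bla HEK293T cells for 3 h at 37 °C, followed by LiveBLAzer substrate loading.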

The target of assay [19] is Beta-2 adrenergic receptor (Homo sapiens) (UniProt P07550). The experiment in a line: Adrenergic beta2 receptor (ADRB2) small molecule agonists, cell-based qHTS assay (AID 1963593).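 Note: CHO cells stably overexpressing human ADRB2.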 The gist of the method:
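CHO cells stably over-expressing ADRB2 were plated overnight at 37C, then dosed with compounds plus a stimulation mix containing 100uM IBMX and 25uM Ro-20-1724 for 0.5hr at room temperature. cAMP was measured by HTRF competition, 1hr.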

Where “and” joins values, the source holds several entries; their conditions need not be identical. Equal entries are not always repeated. Records with an inconclusive call do not appear. Some structures have more than one record in an assay (separate samples or runs), and their calls can disagree. Calls of active or inactive are those of the source. Unless noted, calls come from the whole dose curve.

Gonadotropin-releasing hormone receptor (Homo sapiens), sequence (P30968 whole entry, looked up): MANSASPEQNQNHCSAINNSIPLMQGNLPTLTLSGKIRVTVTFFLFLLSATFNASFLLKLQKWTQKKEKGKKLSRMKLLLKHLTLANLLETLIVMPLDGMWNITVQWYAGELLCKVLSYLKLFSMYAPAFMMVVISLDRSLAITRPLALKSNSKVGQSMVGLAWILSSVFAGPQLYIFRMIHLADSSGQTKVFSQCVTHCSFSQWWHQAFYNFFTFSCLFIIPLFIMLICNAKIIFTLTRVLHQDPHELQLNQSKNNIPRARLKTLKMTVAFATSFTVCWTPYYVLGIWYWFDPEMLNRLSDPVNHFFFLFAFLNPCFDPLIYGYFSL
Muscarinic acetylcholine receptor M1 (Homo sapiens), sequence (P11229 whole entry, looked up): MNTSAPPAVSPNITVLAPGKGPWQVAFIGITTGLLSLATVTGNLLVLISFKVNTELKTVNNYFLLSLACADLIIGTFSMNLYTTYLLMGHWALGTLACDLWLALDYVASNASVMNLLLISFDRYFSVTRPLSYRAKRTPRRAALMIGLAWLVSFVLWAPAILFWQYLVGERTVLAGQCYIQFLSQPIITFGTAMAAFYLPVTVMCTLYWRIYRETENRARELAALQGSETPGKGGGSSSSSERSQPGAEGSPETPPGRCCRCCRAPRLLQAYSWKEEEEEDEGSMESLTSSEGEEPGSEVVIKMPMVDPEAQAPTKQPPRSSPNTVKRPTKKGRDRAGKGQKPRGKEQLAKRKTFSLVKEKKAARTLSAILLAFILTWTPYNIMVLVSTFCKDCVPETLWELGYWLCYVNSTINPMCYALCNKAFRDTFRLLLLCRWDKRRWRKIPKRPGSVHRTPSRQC
5-hydroxytryptamine receptor 2A (Homo sapiens), sequence (P28223 whole entry, looked up): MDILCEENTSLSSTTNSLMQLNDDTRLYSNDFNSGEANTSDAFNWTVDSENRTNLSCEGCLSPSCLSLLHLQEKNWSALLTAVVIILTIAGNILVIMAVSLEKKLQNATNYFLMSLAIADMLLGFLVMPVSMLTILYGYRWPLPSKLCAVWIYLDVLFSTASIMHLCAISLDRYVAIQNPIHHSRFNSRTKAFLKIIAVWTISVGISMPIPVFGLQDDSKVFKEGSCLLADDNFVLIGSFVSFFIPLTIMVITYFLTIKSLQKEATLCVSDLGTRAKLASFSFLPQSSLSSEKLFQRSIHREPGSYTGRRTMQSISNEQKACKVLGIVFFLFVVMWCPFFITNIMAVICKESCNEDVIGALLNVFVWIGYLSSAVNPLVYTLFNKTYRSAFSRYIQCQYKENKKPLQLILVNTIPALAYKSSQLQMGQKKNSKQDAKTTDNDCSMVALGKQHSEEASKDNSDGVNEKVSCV

`[O]=[Cr](=[O])([OH])[O][Cr](=[O])(=[O])[OH]`: the Potency in assay [1] was 30.9 µM (active) and 61 µM (active); in assay [6] it was 40.7 µM (active); in [7], 18.4 µM (active). The Potency result in assay [2], in [3], in assay [4], in [5], in assay [8] and in assay [9] was “inactive” each time. The Potency entry in [10], in assay [11], in assay [12], in [13], in [14] and in assay [15] was “inactive” throughout.
As to `CCCOC(=O)c1ccccc1C(=O)OCCC`, the Potency entry in assay [1], in assay [2], in assay [3], in assay [4], in assay [5] and in assay [16] was “inactive” each time. Further, the Potency entry in [7], in assay [17], in assay [8], in assay [9], in assay [10] and in assay [11] was “inactive” in each case. In addition, the Potency entry in assay [12], in [18], in assay [13], in [19], in assay [14] and in assay [15] was “inactive” in each case.
With `c1cc2c(c(N3CCNCC3)c1)OCCO2`, the Potency entry in [1], in assay [2], in assay [3], in [4], in [5] and in [6] was “inactive” in each case. Besides, the Potency entry in [7], in [17], in [10], in assay [12], in assay [18] and in assay [14] was “inactive” throughout. In addition, in assay [15], the Potency result is “inactive”. The values for the Potency in [8], in assay [9] and in assay [13] were 0.729 µM (active), 60.1 nM (active) and 15 µM (active), respectively.
With `CCCCCCCCCCn1cc[n+](C)c1`, the Potency result in assay [1] is “inactive and 61.4 µM (active) and 30.6 µM (active)”; in assay [6], 46.2 µM (active) and inactive; in [16], 36.7 µM (active) and inactive. In addition, the Potency result in assay [2], in assay [3], in assay [4], in [8], in [9] and in [11] was “inactive” each time. Further, the Potency result in assay [13], in [19], in [14] and in assay [15] was “inactive” each time.
As to `CCCCCCCCCCCCCCCC[N+](C)(C)C`, the Potency in assay [1] is 61.1 µM (active) and 5.96 µM (active); in assay [3] it was 13.3 µM (active) and 30.9 µM (active) and 12 µM (active); in [9], 18.8 µM (active) and 38.9 µM (active); in assay [10] it was 2.03 µM (active) and 840 nM (active). Besides, the Potency result in [2], in assay [6], in assay [16], in [8], in assay [18] and in [13] was “inactive” each time. Besides, the Potency entry in assay [19], in assay [14] and in assay [15] was “inactive” throughout.
Take `Cc1ccccc1[N+](=O)[O-]`: the Potency entry in assay [1], in [2], in assay [3], in assay [4], in assay [6] and in [16] was “inactive” each time. For the same compound, the Potency entry in [7], in assay [17], in assay [8], in [9], in assay [10] and in assay [12] was “inactive” each time. For the same compound, the Potency entry in assay [18], in assay [19] and in assay [14] was “inactive” throughout.
Consider `CCCCn1cc[n+](C)c1C`, for which the Potency entry in [1], in [2], in assay [3], in assay [6], in assay [16] and in assay [7] was “inactive” in each case. Further, the Potency result in assay [8], in assay [9], in assay [10], in assay [11], in assay [12] and in assay [18] was “inactive” each time. Also, the Potency result in assay [13], in assay [19], in assay [14] and in assay [15] was “inactive” throughout.
